Laboratory results: ChEMBL document CHEMBL3988442, “University of Dundee, Small-Polar-MMV Screening Library” (2021)
Out of some 48,000 compounds screened, about 13,000 (27%) showed an effect of 50% or more. The list shows a part of the results.

System: Wolbachia pipientis
Test: Anti-Wolbachia Cell-Based Screen
Format: functional
Parameters: scale not given: in the data most compounds retested in dose-response had high values
Details: 5 µM

Going from `CCCN(Cc1ccccc1)Cn1nc(C)c2c(C)onc2c1=O` to `CCN(Cc1ccccc1Cl)Cn1nc(C)c2c(C)onc2c1=O`, the “Percent Effect” value rises from 10.45% to 88.73%.

Going from `CCCN(CC)Cn1ncc2cn(-c3ccccc3)nc2c1=O` to `CCN(Cc1cccc(F)c1)Cn1nc(C)c2c(C)onc2c1=O`, the “Percent Effect” value rises from 21.01% to 123.6%.

Compared with `CCC(C)N(Cc1c[nH]c(C)n1)Cc1ccccc1Cl` (configuration not stated), `CCN(CC)Cc1ccccc1NCc1c(C)noc1C` is lower in “Percent Effect” value: 9.271% for the first, -28.25% for the second.

First: CCN(Cc1cccc(C)c1)Cn1nc(C)c2c(C)onc2c1=O
Second: CCN(Cc1cccc(Cl)c1)Cn1nc(C)c2c(C)onc2c1=O
The “Percent Effect” value of the first is higher: 127.1% for the first, 4.514% for the second.

Compared with `Cc1nn(CN(CC(C)C)C2CC2)c(=O)c2noc(C)c12`, `Cc1nn(CN(Cc2ccsc2)C2CC2)c(=O)c2noc(C)c12` is higher in “Percent Effect” value: -9.201% for the first, 0.1409% for the second.

First: Cc1cccc(CN(Cn2nc(C)c3c(C)onc3c2=O)C2CC2)c1
Second: CCN(Cc1c(F)cccc1F)Cn1nc(C)c2c(C)onc2c1=O
The “Percent Effect” value of the first is lower: -8.073% for the first, 127.8% for the second.

Going from `O=C(NC[C@H]1OC[C@@H](NCc2cccs2)[C@@H]1O)N1CCOCC1` to `O=C(NC[C@H]1OC[C@@H](NC2CCOCC2)[C@@H]1O)c1cccs1`, the “Percent Effect” value falls from 1.798% to -3.226%.

First: COc1cc(CN(C)C(=O)NCCC(=O)NC2CCCC2)ccc1SC
Second: COc1ccc(CCC(=O)N(C)CCN2CCOCC2)cc1OC
The “Percent Effect” value of the first is lower: -22.89% for the first, 6.913% for the second.

Compared with `Cn1ccnc1C(=O)NC[C@@H]1OC[C@H]2CN(S(C)(=O)=O)CC[C@H]21`, `CS(=O)(=O)NCC(=O)NC1CCc2nccn2C1` (configuration not stated) is higher in “Percent Effect” value: -19.48% for the first, 17.97% for the second.

Going from `CC(C)N(C)CC(=O)NC1CCc2nccn2C1` (configuration not stated) to `CS(=O)(=O)NCCC(=O)NC1CCc2nccn2C1` (configuration not stated), the “Percent Effect” value falls from 10.39% to -6.555%.

Compared with `O=C(CCn1cncn1)NC1CCc2nccn2C1` (configuration not stated), `O=C(CCCn1cncn1)NC1CCc2nccn2C1` (configuration not stated) is lower in “Percent Effect” value: 104.2% for the first, 92.38% for the second.

First: O=C(CCn1cncn1)NC1CCS(=O)(=O)C1 (configuration not stated)
Second: CC(C)CNC(=O)CN1C=Nc2ccccc2S1(=O)=O
The “Percent Effect” value of the first is higher: 5.446% for the first, -1.925% for the second.

Going from `COCCN(C)C(=O)Nc1cc2c(cc1SC)OCCO2` to `COc1cc(F)ccc1C(C(=O)O)N(C)CCN1CCOCC1` (configuration not stated), the “Percent Effect” value rises from -4.661% to -4.538%.

Compared with `O=C(CN1CCCNC1=O)Nc1ccccc1SC(F)(F)F`, `CC(=O)N1CCCC1c1cccc(Cc2ccccc2F)n1` (configuration not stated) is lower in “Percent Effect” value: 20.21% for the first, 1.098% for the second.

Compared with `Cc1cc(N2CCN(Cc3ccsc3)C(CCO)C2)nc(N)n1` (configuration not stated), `Cn1nc(Cn2cccn2)c2c1CN(Cc1ccsc1)C2.O=C(O)C(F)(F)F` is lower in “Percent Effect” value: 18.89% for the first, -9.596% for the second.

Going from `CSc1ncc(C(=O)N2C[C@H]3CC[C@@H]2CN(S(=O)(=O)N(C)C)C3)cn1` to `Cn1ccnc1Sc1ncc(C(=O)N2CCCCC2)cc1Cl`, the “Percent Effect” value rises from -20.31% to 1.099%.

Going from `O=C(NC1CC1)c1cc(NC(=O)N2CCCC(O)C2)ccc1Cl` (configuration not stated) to `CCc1cc(NC(=O)C2CCCN(C(=O)c3ccncc3)C2)[nH]n1` (configuration not stated), the “Percent Effect” value rises from -7.994% to 100.1%.

First: COc1cccc(CC2CN(C3CCN(C(C)=O)CC3)CCO2)c1 (configuration not stated)
Second: O=C(c1ccc(C2CCCO2)s1)N1CCN(c2ccccc2F)CC1 (configuration not stated)
The “Percent Effect” value of the first is lower: -14.95% for the first, 2.107% for the second.

First: CCc1cc(NC(=O)C2CCCN(C(=O)NCC(C)C)C2)[nH]n1 (configuration not stated)
Second: CCc1cc(CNC(=O)C2CCCN(C(=O)NCC(C)C)C2)[nH]n1 (configuration not stated)
The “Percent Effect” value of the first is lower: 96.52% for the first, 152.4% for the second.

Going from `COCC(=O)N1CCCC(C(=O)NCc2cc(CC(C)C)on2)C1` (configuration not stated) to `CC(C)Cc1cc(CNC(=O)C2CCCN(C(=O)N(C)C)C2)no1` (configuration not stated), the “Percent Effect” value falls from 3.91% to 1.053%.

First: CCC(CC)c1cc(CNC(=O)N2CCCC(C(=O)NC)C2)on1 (configuration not stated)
Second: CSCc1nc(CNC(=O)C2CCCN(C(=O)N(C)C)C2)cs1 (configuration not stated)
The “Percent Effect” value of the first is lower: -0.3036% for the first, 1.326% for the second.

First: Cc1cc(CN(C)C(=O)C2CCCN(C(=O)c3ccc(Cl)cc3)C2)no1 (configuration not stated)
Second: CCOC(=O)CNC(=O)N1CCc2onc(-c3ccc(Cl)cc3)c2C1
The “Percent Effect” value of the first is lower: -5.924% for the first, -4.75% for the second.

Compared with `COCCN1CCOCC12CCN(c1cnccn1)CC2.O=C(O)C(F)(F)F`, `CCN1CCOCC12CCN(c1cnccn1)CC2.O=C(O)C(F)(F)F` is lower in “Percent Effect” value: 110.8% for the first, 94.98% for the second.

Compared with `COCCN1CCOCC12CCN(c1nccs1)CC2.O=C(O)C(F)(F)F`, `CCN1CCOCC12CCN(c1nccs1)CC2.O=C(O)C(F)(F)F` is lower in “Percent Effect” value: 44.08% for the first, -65.58% for the second.

First: CCN1CCOCC12CCN(c1ccc(C#N)cc1)CC2.O=C(O)C(F)(F)F
Second: COCCN1CCOCC2(CCN(c3cnccn3)CC2)C1.O=C(O)C(F)(F)F
The “Percent Effect” value of the first is higher: -6.455% for the first, -15.76% for the second.

Going from `CC(C)(C)c1cc(C(=O)NCCn2nc3ccccn3c2=O)[nH]n1` to `Cc1nc(-c2ccccc2)n(CC(=O)NCC(C)C)n1`, the “Percent Effect” value falls from 15.5% to -0.5584%.

First: O=C(NCc1ccnc(C2CCCOC2)n1)c1cccs1 (configuration not stated)
Second: O=C(NC[C@H]1OC[C@@H](NC2CCC2)[C@@H]1O)c1cccs1
The “Percent Effect” value of the first is higher: 112.2% for the first, 2.166% for the second.

Going from `Cc1cccn2c(CNC(C)CCn3cccn3)cnc12` (configuration not stated) to `CCN(Cc1nccn1C)C(=O)c1ccc(NCc2cnn(C)c2)nc1`, the “Percent Effect” value falls from -12.69% to -21.14%.

First: CCOC(=O)CNC(=O)Cn1c(-c2ccoc2)nc(C)c1C
Second: Cc1nc(-c2ccoc2)n(CC(=O)NCC(C)C)c1C
The “Percent Effect” value of the first is lower: 117% for the first, 121.2% for the second.

Going from `Cc1nc(NC(=O)N(C)Cc2ccoc2)nn1C` to `COc1cccn(CC(=O)N(C)Cc2ccoc2)c1=O`, the “Percent Effect” value falls from -1.976% to -6.863%.

Compared with `Cc1nc(-c2ccoc2)n(CC(=O)N(C)CC(C)C)c1C`, `CCCC(=O)N(CCN1CCOCC1)c1nc2c(OC)ccc(C)c2s1.Cl` is lower in “Percent Effect” value: 99.79% for the first, 15.71% for the second.

Compared with `CCOC(=O)CCCNC(=O)CN1CCN(c2ncccn2)CC1`, `CCS(=O)(=O)c1ccc(N2CCC(NC(=O)c3ccccn3)CC2)cc1` is higher in “Percent Effect” value: -1.703% for the first, 1.284% for the second.

Going from `CSCCC(C)NC(=O)N(C)Cc1cc(Cl)cn1C` (configuration not stated) to `Cn1c(NC(=O)CNC(=O)C2CC2)nc2cc(Cl)ccc21`, the “Percent Effect” value rises from -13.17% to -0.3531%.

Going from `CNC(=O)c1cc2c(nc1NCC(C)C)CCN(S(C)(=O)=O)CC2` to `CS(=O)(=O)N1CCCC1c1cccc(Cc2ccccc2F)n1` (configuration not stated), the “Percent Effect” value rises from -6.713% to 107.7%.

Going from `CN(Cc1cccc(C#N)c1)S(=O)(=O)N1CCOCC1` to `CN1CC2(CCN(Cc3cccc(C#N)c3)CC2)CC1=O`, the “Percent Effect” value falls from 12.93% to 2.767%.

Going from `CCOc1ccc(CN(CCC#N)CCN2CCOCC2)cc1OC` to `COc1ccc(CN(CCC#N)CCN2CCOCC2)cc1OC`, the “Percent Effect” value rises from 119.9% to 124%.

First: N#Cc1cc(CSCCN2CCOCC2)ccc1F
Second: COc1ccc(C#N)cc1CSCCN1CCOCC1
The “Percent Effect” value of the first is lower: -6.22% for the first, -1.196% for the second.

Going from `COc1ccc(CN(CCC#N)CCN2CCOCC2)c(OC)c1` to `N#CCCN(CCN1CCOCC1)Cc1ccc(F)c(Br)c1`, the “Percent Effect” value rises from 118.6% to 132.9%.

Compared with `COc1ccc(CN(C)Cc2cccc(C#N)c2)c(OC)c1`, `COc1ccc(C[C@H]2CN(c3nnc(C)s3)CC[C@@H]2OC)cc1.O=C(O)C(F)(F)F` is higher in “Percent Effect” value: 0.7087% for the first, 83.05% for the second.

Compared with `N#CC1COCCN1S(=O)(=O)c1ccc(F)c(Br)c1` (configuration not stated), `Cc1nccn1CC1CCCN1S(=O)(=O)Cc1ccccc1F` (configuration not stated) is higher in “Percent Effect” value: -8.72% for the first, -7.214% for the second.

Compared with `CCc1ccccc1OC1CN(C(=O)c2cccs2)C1`, `CC(=O)N1CCCC1c1cccc(Cc2ccccc2Cl)n1` (configuration not stated) is higher in “Percent Effect” value: 3.168% for the first, 110.5% for the second.

Going from `CC(C)c1nn(C)c(N2CCOCC2)c1CN[C@H](C)CO` to `CCc1n[nH]c(C2CN(Cc3nnc(C4CC4)n3C)CCO2)n1` (configuration not stated), the “Percent Effect” value rises from -7.825% to -1.784%.

First: Cc1c[nH]c(CN2CCCCC2CCn2ccnc2C)c(C)c1=O (configuration not stated)
Second: CN(C)C(=O)CN1CCCC1c1cccc(Cc2ccccc2F)n1 (configuration not stated)
The “Percent Effect” value of the first is lower: -47.12% for the first, 121.7% for the second.

Compared with `CC(=O)N1CCCC1c1cccc(NCc2ccccc2F)n1` (configuration not stated), `CC(=O)N1CCCC1c1cccc(Oc2ccccc2F)n1` (configuration not stated) is higher in “Percent Effect” value: 111.2% for the first, 150.9% for the second.

Compared with `COCCN(C)CC1CCCN1S(=O)(=O)Cc1ccccc1F` (configuration not stated), `COCC(=O)N1CCCC1c1cccc(Cc2ccccc2F)n1` (configuration not stated) is higher in “Percent Effect” value: 4.481% for the first, 111% for the second.

Compared with `O=C(NC[C@H]1OC[C@@H](NC2COC2)[C@@H]1O)c1cccs1`, `COc1ccc(C[C@H]2CN(c3nnc(C)s3)CC[C@H]2OC)cc1.O=C(O)C(F)(F)F` is higher in “Percent Effect” value: 4.392% for the first, 100.4% for the second.

First: CN(Cc1ccoc1)C(=O)C1CC(=O)N(Cc2ccncc2)C1 (configuration not stated)
Second: O=C(O)C(F)(F)F.O=C(c1cnccn1)N1CCCC2(CCN(Cc3ccc(F)cc3)C2)C1 (configuration not stated)
The “Percent Effect” value of the first is lower: 3.123% for the first, 8.086% for the second.

First: CC(C)(C)c1coc([C@@H]2COCCN2CC2CC2)n1
Second: O=C(O)C(F)(F)F.O=C(O)C(F)(F)F.c1csc(CN2CC3(CCN(Cc4ccsc4)C3)C2)n1
The “Percent Effect” value of the first is lower: -8.42% for the first, -7.051% for the second.

Going from `O=C(O)C(F)(F)F.O=C(c1cnccn1)N1CCCC2(CCN(Cc3ccsc3)CC2)C1` to `O=C(O)C(F)(F)F.O=C(c1cnccn1)N1CCCC2(CCN(Cc3ccsc3)C2)C1` (configuration not stated), the “Percent Effect” value falls from 106.6% to 100.1%.

First: O=C(O)C(F)(F)F.O=C(c1cnccn1)N1CCOC2(CCN(Cc3ccsc3)CC2)C1
Second: O=C(O)C(F)(F)F.O=C(c1cnccn1)N1CC2(CCN(Cc3ccsc3)C2)C1
The “Percent Effect” value of the first is lower: -59.08% for the first, 96.61% for the second.

First: Cn1cccc1CN1CCC2(CCCN(C(=O)c3cnccn3)C2)C1.O=C(O)C(F)(F)F (configuration not stated)
Second: O=C(O)C(F)(F)F.O=C(O)C(F)(F)F.O=C(c1cnccn1)N1CCCC2(CCN(Cc3cccnc3)C2)C1 (configuration not stated)
The “Percent Effect” value of the first is higher: -0.2095% for the first, -9.392% for the second.
